Source: PubChem BioAssay (NCI)
Compounds without any hit were thinned out: in the full panel of roughly 83,000, 20% have a hit.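 Negative percent growth values reflect cell death: -40 means 40% of the cells present at the start died, and -100 means all died.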 The source made the active and inactive calls. Rule for the calls: active = growth percent below 10; inactive = the rest.

What was measured:
Assay in all cases: NCI-60 one-dose screen, 48 h (100 = growth as untreated, 0 = no growth, -100 = all killed)
Details in all cases: 10 µM unless noted
EKVX NSCLC = system: EKVX NSCLC
SN12C renal = system: SN12C renal
UO-31 renal = system: UO-31 renal
TK-10 renal = system: TK-10 renal
ACHN renal = system: ACHN renal
CAKI-1 renal = system: CAKI-1 renal
A498 renal = system: A498 renal
CCRF-CEM leukemia = system: CCRF-CEM leukemia
MOLT-4 leukemia = system: MOLT-4 leukemia
SR leukemia = system: SR leukemia
RPMI-8226 leukemia = system: RPMI-8226 leukemia
OVCAR-8 ovarian = system: OVCAR-8 ovarian
OVCAR-5 ovarian = system: OVCAR-5 ovarian
OVCAR-4 ovarian = system: OVCAR-4 ovarian
SK-OV-3 ovarian = system: SK-OV-3 ovarian
IGROV1 ovarian = system: IGROV1 ovarian
OVCAR-3 ovarian = system: OVCAR-3 ovarian
NCI/ADR-RES ovarian = system: NCI/ADR-RES ovarian

Measured: growth

C=CCN(/C=C1/C(=O)O[C@H](COC)[C@@]2(C)C1=C(O)C(=O)C1=C2[C@H](OC(C)=O)C[C@]2(C)C(=O)CC[C@@H]12)CC=C
inactive: EKVX NSCLC 21.8% | SN12C renal 30.2% | ACHN renal 24.7% | CCRF-CEM leukemia 12.8% | RPMI-8226 leukemia 35.2% | OVCAR-8 ovarian 29.4% | OVCAR-5 ovarian 20.5% | OVCAR-4 ovarian 30.6% | OVCAR-3 ovarian 21% | NCI/ADR-RES ovarian 35.4%
active: UO-31 renal 3.12% | TK-10 renal 3.59% | CAKI-1 renal 8.92% | A498 renal -66.8% | MOLT-4 leukemia -2.31% | SR leukemia 0.113% | SK-OV-3 ovarian -19.6% | IGROV1 ovarian -1.93%

COC(=O)c1ccc2c(C(=Nc3ccc(N(C)C(=O)CN4CCN(C)CC4)cc3)c3ccccc3)c(O)[nH]c2c1
inactive: EKVX NSCLC 94% | SN12C renal 44.8% | TK-10 renal 46.5% | ACHN renal 48.8% | CAKI-1 renal 51.8% | A498 renal 21.7% | CCRF-CEM leukemia 40.4% | MOLT-4 leukemia 50.5% | RPMI-8226 leukemia 62.4% | OVCAR-8 ovarian 53.2% | OVCAR-5 ovarian 64.5% | OVCAR-4 ovarian 68.5% | SK-OV-3 ovarian 53.2% | IGROV1 ovarian 33.6% | OVCAR-3 ovarian 91.3% | NCI/ADR-RES ovarian 82.2%
active: UO-31 renal 9.57% | SR leukemia 6.5%

C/C(=N\NC(=O)Cn1c(-c2ccc(S(C)(=O)=O)cc2)nc2ccccc21)c1ccc(Cl)cc1
inactive: EKVX NSCLC 101% | SN12C renal 97.4% | UO-31 renal 66.1% | TK-10 renal 109% | ACHN renal 93.6% | CAKI-1 renal 91.9% | A498 renal 104% | CCRF-CEM leukemia 77% | MOLT-4 leukemia 79.7% | SR leukemia 87.9% | RPMI-8226 leukemia 87.1% | OVCAR-8 ovarian 80.9% | OVCAR-5 ovarian 106% | OVCAR-4 ovarian 100% | SK-OV-3 ovarian 94.9% | IGROV1 ovarian 92.6% | OVCAR-3 ovarian 96.6% | NCI/ADR-RES ovarian 103%

Cc1c(CN2CCN(C(=O)[C@H](C)O)CC2)sc2c(N3CCOCC3)nc(-c3cnc(N)nc3)nc12
active: EKVX NSCLC 1.75% | SN12C renal 4.45% | UO-31 renal -30.6% | TK-10 renal -31.4% | ACHN renal -11% | CAKI-1 renal -17.8% | A498 renal -52.9% | CCRF-CEM leukemia 7.59% | MOLT-4 leukemia 1.65% | SR leukemia -3.28% | RPMI-8226 leukemia 1.84% | OVCAR-8 ovarian -4.51% | OVCAR-5 ovarian -11.6% | OVCAR-4 ovarian -9.47% | SK-OV-3 ovarian -39.1% | IGROV1 ovarian -50.1% | OVCAR-3 ovarian 3.12% | NCI/ADR-RES ovarian 7%

C[C@H]1Oc2cc(cnc2N)-c2c(nn(C)c2C#N)CN(C)C(=O)c2ccc(F)cc21
active: SR leukemia 6.17%
inactive: EKVX NSCLC 82.5% | SN12C renal 94.6% | UO-31 renal 84.3% | TK-10 renal 74% | ACHN renal 86% | CAKI-1 renal 73% | A498 renal 109% | CCRF-CEM leukemia 93.8% | MOLT-4 leukemia 70.5% | RPMI-8226 leukemia 92.6% | OVCAR-8 ovarian 83.2% | OVCAR-5 ovarian 58.3% | OVCAR-4 ovarian 81.1% | SK-OV-3 ovarian 55.1% | IGROV1 ovarian 80.2% | OVCAR-3 ovarian 108% | NCI/ADR-RES ovarian 80.4%

CC(C)c1cc(CNc2nc(Nc3cc(C4CC4)[nH]n3)cc(N3CCN(C)CC3)n2)on1
active: EKVX NSCLC 7.39% | SN12C renal 9.72% | UO-31 renal -2.19% | TK-10 renal -16.4% | ACHN renal 8.49% | CAKI-1 renal 4.85% | A498 renal -78.5% | CCRF-CEM leukemia 8.07% | MOLT-4 leukemia 0.889% | SR leukemia -5.3% | RPMI-8226 leukemia -13.3% | OVCAR-8 ovarian 6.51% | OVCAR-4 ovarian -8.07% | SK-OV-3 ovarian 0.435% | IGROV1 ovarian 8.34%
inactive: OVCAR-5 ovarian 18.5% | OVCAR-3 ovarian 15.5% | NCI/ADR-RES ovarian 39.2%

C[C@H](NC(=O)c1c(N)nn2cccnc12)c1cc2cccc(C#Cc3cnn(C)c3)c2c(=O)n1-c1ccccc1
inactive: EKVX NSCLC 33.9% | SN12C renal 40.6% | UO-31 renal 10.6% | ACHN renal 20.7% | CAKI-1 renal 21.3% | CCRF-CEM leukemia 13.8% | OVCAR-8 ovarian 28.1% | OVCAR-5 ovarian 45.1% | OVCAR-4 ovarian 31.1% | OVCAR-3 ovarian 19.9% | NCI/ADR-RES ovarian 31.1%
active: TK-10 renal -9.96% | A498 renal -24.3% | MOLT-4 leukemia -4.98% | SR leukemia 3.42% | RPMI-8226 leukemia 4.95% | SK-OV-3 ovarian -1.83% | IGROV1 ovarian -22.7%

NC[C@@](O)(c1ccc(Cl)cc1)c1ccc(-c2cn[nH]c2)cc1
inactive: EKVX NSCLC 27.1% | SN12C renal 29.3% | ACHN renal 11.6% | CAKI-1 renal 11.3% | CCRF-CEM leukemia 15.8% | MOLT-4 leukemia 13.2% | RPMI-8226 leukemia 19.1% | OVCAR-8 ovarian 29.1% | OVCAR-5 ovarian 18.8% | OVCAR-4 ovarian 16.9% | SK-OV-3 ovarian 20% | OVCAR-3 ovarian 52.4% | NCI/ADR-RES ovarian 40.9%
active: UO-31 renal -13.6% | TK-10 renal 5.87% | A498 renal -2.12% | SR leukemia 0.545% | IGROV1 ovarian -18%

COc1cc2nccc(Oc3ccc(NC(=O)C4(C(=O)Nc5ccc(F)cc5)CC4)cc3)c2cc1OC
inactive: EKVX NSCLC 23.4% | TK-10 renal 15.1% | CCRF-CEM leukemia 19.1% | MOLT-4 leukemia 11.6% | RPMI-8226 leukemia 26.4% | OVCAR-8 ovarian 19.8% | OVCAR-4 ovarian 26.3% | OVCAR-3 ovarian 41.2% | NCI/ADR-RES ovarian 13.8%
active: SN12C renal 9.57% | UO-31 renal -19.2% | ACHN renal 4.85% | CAKI-1 renal -14.9% | A498 renal -44.2% | SR leukemia 0.0186% | OVCAR-5 ovarian 9.6% | SK-OV-3 ovarian -15.1% | IGROV1 ovarian -15.9%

O=C(Cc1ccc(-c2ccc(OCCN3CCOCC3)cc2)cn1)NCc1ccccc1
active: A498 renal 1.26% | CCRF-CEM leukemia 9.96% | SR leukemia 6.9% | OVCAR-8 ovarian 1.32% | SK-OV-3 ovarian -11.9% | NCI/ADR-RES ovarian 0.0856%
inactive: EKVX NSCLC 26.1% | SN12C renal 20.3% | UO-31 renal 35.8% | TK-10 renal 40.3% | ACHN renal 22.1% | CAKI-1 renal 19% | MOLT-4 leukemia 18.1% | RPMI-8226 leukemia 14.5% | OVCAR-5 ovarian 29.9% | OVCAR-4 ovarian 47.9% | IGROV1 ovarian 15.5% | OVCAR-3 ovarian 20.3%

C=CC(=O)Nc1cc(Nc2nccc(-c3cn(C)c4ccccc34)n2)c(OC)cc1N(C)CCN(C)C
inactive: SK-OV-3 ovarian 15.4%
active: EKVX NSCLC -46.2% | SN12C renal -59.3% | UO-31 renal -83.2% | TK-10 renal -17.1% | ACHN renal -95.4% | CAKI-1 renal -86.4% | A498 renal -58.3% | CCRF-CEM leukemia -17.1% | MOLT-4 leukemia -52.7% | SR leukemia -24% | RPMI-8226 leukemia -22% | OVCAR-8 ovarian -25.4% | OVCAR-5 ovarian -56.5% | OVCAR-4 ovarian -13.5% | IGROV1 ovarian -48.8% | OVCAR-3 ovarian -55.3% | NCI/ADR-RES ovarian -38.8%

COCCOc1cnc2ccn([C@H](C)c3nnc4c(F)cc(-c5cnn(C)c5)cn34)c(=O)c2c1
inactive: EKVX NSCLC 96% | SN12C renal 86.3% | UO-31 renal 60% | TK-10 renal 105% | ACHN renal 80.3% | CAKI-1 renal 65.2% | A498 renal 35.9% | CCRF-CEM leukemia 70.6% | MOLT-4 leukemia 78.7% | SR leukemia 84% | RPMI-8226 leukemia 78.8% | OVCAR-8 ovarian 86.9% | OVCAR-5 ovarian 31.5% | OVCAR-4 ovarian 88.4% | SK-OV-3 ovarian 82.4% | IGROV1 ovarian 66.3% | OVCAR-3 ovarian 102% | NCI/ADR-RES ovarian 91.3%

Cn1c(Nc2ccc(C(F)(F)F)cc2)nc2cc(Oc3ccnc(-c4ncc(C(F)(F)F)[nH]4)c3)ccc21
inactive: EKVX NSCLC 57.9% | SN12C renal 59.8% | UO-31 renal 28.8% | TK-10 renal 95% | ACHN renal 42.2% | CAKI-1 renal 34.7% | A498 renal 23.7% | CCRF-CEM leukemia 36.6% | MOLT-4 leukemia 25.7% | SR leukemia 32.1% | RPMI-8226 leukemia 86.7% | OVCAR-8 ovarian 58.1% | OVCAR-5 ovarian 63.2% | OVCAR-4 ovarian 64.7% | IGROV1 ovarian 33.1% | OVCAR-3 ovarian 58.8% | NCI/ADR-RES ovarian 66.3%
active: SK-OV-3 ovarian 6.69%

C=CC(=O)N1CCC[C@@H](n2nc(-c3ccc(Oc4ccccc4)cc3)c3c(N)ncnc32)C1
active: UO-31 renal 6.16% | TK-10 renal -8.56% | A498 renal -17.1% | SK-OV-3 ovarian -2.8% | IGROV1 ovarian 7.56%
inactive: EKVX NSCLC 52.8% | SN12C renal 27.2% | ACHN renal 23.5% | CAKI-1 renal 32.9% | CCRF-CEM leukemia 54.8% | MOLT-4 leukemia 25.3% | SR leukemia 50.3% | RPMI-8226 leukemia 42.1% | OVCAR-8 ovarian 40.1% | OVCAR-5 ovarian 81.7% | OVCAR-4 ovarian 60.6% | OVCAR-3 ovarian 66.3% | NCI/ADR-RES ovarian 46.4%

C=CC(=O)N1CCC[C@H](n2c(=O)n(-c3ccc(Oc4ccccc4)cc3)c3c(N)ncnc32)C1
inactive: EKVX NSCLC 57.4% | SN12C renal 71% | UO-31 renal 50.5% | TK-10 renal 27.6% | ACHN renal 41.2% | CAKI-1 renal 69.1% | A498 renal 81.2% | CCRF-CEM leukemia 82.3% | MOLT-4 leukemia 68.5% | SR leukemia 74% | RPMI-8226 leukemia 76.4% | OVCAR-8 ovarian 65.8% | OVCAR-5 ovarian 86.6% | OVCAR-4 ovarian 85.3% | IGROV1 ovarian 30.7% | OVCAR-3 ovarian 76.4% | NCI/ADR-RES ovarian 74.9%
active: SK-OV-3 ovarian 3%

Nc1cc(C(F)(F)F)c(-c2cc(N3CCOCC3)nc(N3CCOCC3)n2)cn1
active: EKVX NSCLC -13.4% | SN12C renal -3.99% | UO-31 renal -34.4% | TK-10 renal -35.4% | ACHN renal -8.54% | CAKI-1 renal -25.1% | A498 renal -80.4% | CCRF-CEM leukemia 4.63% | MOLT-4 leukemia -11.9% | SR leukemia -6.66% | RPMI-8226 leukemia -6.64% | OVCAR-8 ovarian -24.2% | OVCAR-5 ovarian -17.3% | OVCAR-4 ovarian -11.9% | SK-OV-3 ovarian -54.8% | IGROV1 ovarian -44.6% | OVCAR-3 ovarian -9.69% | NCI/ADR-RES ovarian -20.2%
